Shown is part of a subset that was picked to be rich in hits.
Tb PFK block – blocks T. brucei phosphofructokinase; O15648; T. brucei PFK, ADP-Glo luminescence; Potency, µM (highest dose often 57.5 µM), for the others: top-dose activity, negative = inhibition, most hits filed as inhibitors; hit rate 0.17% among 330,000; AID 485367;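 note: potency is the fitted concentration of half-maximal effect; 0% = uninhibited 1x PFK enzyme wells and -100% = no-enzyme wells; nearly all actives have a fitted effect of over 60% in size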
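Activity is normalized to no-enzyme wells (full inhibition) and 1.25 nM enzyme wells (no inhibition). Reaction: 0.5 mM F6P, 0.1 mM ATP, 45 min RT, ADP-Glo luminescence; concentration-response curves fitted and classed by quality.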
PI5P4K alpha inh – inhibitors of human PI5P4K alpha. P48426. PI5P4Kalpha enzyme, ADP-Glo luminescence, 60 min; active compounds read low. max response, %. hit rate 1.2% among 330,000. AID 652105; active = max response of -50% or lower; inconclusive = between -30% and -50%; inactive = -30% or higher; note: value at the top dose of about 77 µM
Target sequence (P48426 whole entry, looked up): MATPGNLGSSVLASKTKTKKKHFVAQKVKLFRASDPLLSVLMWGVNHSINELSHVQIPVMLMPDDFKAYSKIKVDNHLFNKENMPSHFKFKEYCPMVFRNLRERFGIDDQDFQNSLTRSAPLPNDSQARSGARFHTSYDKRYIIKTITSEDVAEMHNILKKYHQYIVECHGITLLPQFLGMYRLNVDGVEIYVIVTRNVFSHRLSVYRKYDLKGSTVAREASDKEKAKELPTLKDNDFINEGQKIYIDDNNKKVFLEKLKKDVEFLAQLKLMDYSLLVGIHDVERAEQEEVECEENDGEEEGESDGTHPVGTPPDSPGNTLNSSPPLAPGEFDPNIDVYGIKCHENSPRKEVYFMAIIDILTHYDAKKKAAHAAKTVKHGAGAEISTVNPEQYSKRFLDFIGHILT
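Enzyme plus substrate dispensed, test compounds pinned in, then ATP (5 microM final) added. After 60 min at RT, ADP-Glo reagent 1 for 45 min and reagent 2 for 30 min preceded luminescence imaging.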
PI4K2A inh – PI4K2A (human) kinase inhibition; purified PI4K2A, ADP-Glo luminescence, 1 h; active compounds read low; hit rate 0.13% among 420,000; activity change, negative = inhibition, % at 76.9 µM; Q9BTU6; in the data active = activity change below about -50%; inconclusive = mostly about -30% to -49%;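 note: -100% = wells without enzyme as full effect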
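ADP-Glo luminescence measured ADP generated by PI4K2A enzyme (4 ug/mL before mixing) with 1.2 mM PI substrate (pre-mix) and 300 microM ATP (pre-mix). Tris pH7.5 buffer with MgCl2, Triton X-100; 1 h reaction at ambient temperature.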
Pin1 inhibitor – blocks the human prolyl isomerase Pin1. hit rate 0.009% among 390,000. Potency, µM (titrated, usually from 115 µM), for inactives: top-dose activity, negative = inhibition, hits mostly inhibitors. Pin1 FP peptide displacement, HiFluor488, 10 min; active = well fitted inhibition curve with a large enough effect in the polarisation, with a control signal flat, not every such curve was filed as active; inconclusive = small, poorly fitted or top-dose-only effect, or effect the other way, or a change in a side signal; inactive = no such curve, though single readings can be large or run the other way; the % refers to the polarisation; note: potency is the fitted concentration of half-maximal effect
Target sequence (Q13526 whole entry, looked up): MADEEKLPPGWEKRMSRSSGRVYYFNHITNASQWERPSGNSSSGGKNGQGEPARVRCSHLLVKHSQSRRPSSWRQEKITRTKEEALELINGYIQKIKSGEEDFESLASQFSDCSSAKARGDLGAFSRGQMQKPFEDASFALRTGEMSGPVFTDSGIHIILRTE
Tb PGK inh – blocks T. brucei phosphoglycerate kinase; P07378; PGK/GAPDH coupled, Kinase-Glo luminescence, 60 min; Potency, µM (series often up to 57.5 µM), for inactives: top-dose activity change, negative = inhibition, most hits filed as inhibitors; hit rate 0.043% among 380,000; AID 602233; note: potency is the fitted concentration of half-maximal effect; nearly all actives have a fitted effect of over 60% in size
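Recombinant glycosomal PGK reaction used 1,3-bisphosphoglycerate generated in-well by GAPDH (100nM final) in 100mM TEA pH 7.6, 5mM MgCl2, 0.01% Tween-20. After 60 minutes at room temperature, ATP was read by Kinase-Glo Plus luminescence end-point.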
* hit, by the source's call; i = inactive; ? = inconclusive; · = no result given; ! = repeats disagree. Unless noted, calls come from the whole dose curve; as a rule, active = well fitted curve in the direction sought with a large enough effect; inconclusive = small, poorly fitted or top-dose-only effect, or another doubt; inactive = no such curve, though single readings can be large; an effect the other way counts as inactive or inconclusive. Unless noted, % is set by controls: 0 for no effect and ±100 for the full control effect.

SMILES	Tb PFK block	PI5P4K alpha inh	PI4K2A inh	Pin1 inhibitor	Tb PGK inh
CCOc1cccc(CNCCO)c1OCc1ccc(Cl)cc1Cl	4%	-4	0	-5%	2%
O=[S+]([O-])(c1ccc2nsnc2c1)N1CCN([S+](=O)([O-])c2c(F)cccc2F)CC1	·	·	·	-1%	·
Cc1ccc(-n2nc(-c3ccco3)cc2C(=O)O)cc1	2%	-51*	2	?	-20%
COc1cc([N+](=O)[O-])cc(/C=N/NC(=O)C(C)Nc2cccc3ccccc23)c1O (stereo not given)	5%	-50*	-2	-9%	-3%
CN(C)S(=O)(=O)c1cccc(NC(=O)CSc2nnnn2-c2ccccc2)c1	3%	2	-1	-2%	-6%
CC(C)NC(=O)c1ccc2c(=O)n(CC3CCCO3)c(=S)[nH]c2c1 (stereo not given)	-4%	-12	-6	-6%	6%
Cc1nnc(NC(=O)c2ccc3c(c2)NC(=O)CS3)s1	-3%	-5	3	-1%	0%
Cc1cc(NCCCCCCCNc2cc(C)nc3cc([N+](=O)[O-])ccc23)c2ccc([N+](=O)[O-])cc2n1	·	-61*	4	?	i
CCCCc1cc(-c2n[nH]c(=S)o2)c2ccccc2n1	-1%	-56*	11	-2%	-5%
CC(=O)CC[C@@H]1CC[C@]2(CCCN(C(=O)C(C)(C)C)C2)O1	·	·	-4	·	·
CCOc1ccc(N=Nc2ccc(O)c3ncccc23)cc1	1%	0	4	-5%	1%
O=C1N/C(=C\c2ccc(O)cc2)C(=O)c2ccccc21	19%	·	-50*	4%	-15%
CCCOC(=O)c1c(NC(=O)C2C3C=CC(C3)C2C(=O)O)sc2c1CCC(C)C2 (stereo not given)	-15%	-59*	1	?	-13%
O=C(/C=C/c1ccc(Br)cc1)NC(=S)NNC(=O)c1ccco1	-4%	-52*	-2	?	-12%
Cc1ccc([N+](=O)[O-])cc1S(=O)(=O)Nc1ccc(C(=O)N(C)C)cc1	5%	1	3	-2%	-2%
CCOC(=O)[C@]12CCCC=C1N(Cc1cccc3ccccc13)C(=O)[C@H](CC(=O)NCc1ccc(C)o1)C2	·	-19	-1	·	·
Cc1ccc(C)c(S(=O)(=O)N2CCN(C(=O)/C=C/c3ccco3)CC2)c1	?	-61*	?	4%	-12%
CCOC(=O)C1CCCN(C2=NC(=O)/C(=C/c3ccc(OC)cc3OC)S2)C1 (stereo not given)	-14%	-79*	-2	-1%	i
COc1cc(N(C)C)ccc1C=c1c2ccccc2n2c1cc(-c1ccccc1)[n+]2C	·	?	?	61%	?
C/C=C\C=C/C(=O)Nc1cccc(C2=NOC3(C2)C[C@H](C(N)=O)N(C(=O)Cc2ccc([N+](=O)[O-])cc2)C3)c1 (stereo not given in full)	-20%	-57*	-26	?	i
COc1cccc(/C=N/NC(=O)c2[nH]nc3c2CCc2ccccc2-3)c1	-4%	-18	2	31%	-2%
Cc1cc(O)c(C(=O)/C=C/c2ccc(C(C)C)cc2)c(=O)o1	1%	-63*	-2	?	-9%
CCOC1=C/C(=C/c2c(N)n3nc(CC(=O)N4CCCCC4)sc3nc2=O)C=CC1=O	2%	-66*	4	85%	6%
CCN=c1scc(-c2cccs2)n1/N=C/c1cc(OC)ccc1O	0%	7	-4	30%	-16%
O=C(Nc1ncc([N+](=O)[O-])s1)c1cccc([N+](=O)[O-])c1	-1%	-6	-4	8%	-5%
SMILES	Tb PFK block	PI5P4K alpha inh	PI4K2A inh	Pin1 inhibitor	Tb PGK inh
COc1ccc(C2Nc3ccccc3C(=O)N2Cc2ccccc2)cc1COc1cccc(C(F)(F)F)c1 (stereo not given)	·	·	·	1%	·
COc1cccc(C(=O)O/N=C(\N)c2ccccn2)c1	?	-73*	-73*	-8%	14µM*
Cc1occc1C(=O)N/N=C/c1ccc(-c2ccccc2)cc1	-17%	-24	-78*	?	?
Cc1cc(NS(=O)(=O)c2ccc3c(c2)CCC(=O)N3)ccc1F	·	·	·	-3%	·
CCN(CC)S(=O)(=O)c1cc(C(=O)O)c(Cl)cc1Cl	2%	-6	1	-1%	0%
CCC[C@H]1[C@@H](OC(=O)NCc2ccc(OC)cc2)CC[C@@]23CCCN2C(=O)CCC[C@@H]13	·	·	-2	·	·
O=C(O)c1ccc2c(c1)C1C=CCC1C(c1ccncc1)N2 (stereo not given)	-11%	-4	0	?	i
O=C1C=CC(=Nc2ccc3c(c2)Cc2cc(F)ccc2-3)O1	·	-58*	12	-2%	4%
Cc1ccccc1N(C)C1=N[S+](=O)([O-])c2ccccc21	·	·	·	-10%	·
CCNC(=O)c1ccccc1SCc1ccccc1	0%	6	-3	-2%	-1%
O=C(COC(=O)c1c2c(nc3ccccc13)/C(=C\c1ccco1)CC2)NC1CCCC1	·	-55*	?	?	-18%
C/C=C\C=C/C(=O)Nc1cccc(C2=NOC3(C2)C[C@@H](C(N)=O)N(C(=O)CCCCC)C3)c1 (stereo not given in full)	-3%	-67*	-7	2%	-9%
Nc1ccc(S(=O)(=O)N2CCN(S(=O)(=O)c3ccc4c(c3)OCCO4)CC2)cc1	·	·	·	4%	·
CN(C)c1ccc(C=c2c3cc([N+](=O)[O-])ccc3n3c2cc(-c2ccccc2)[n+]3C)cc1	·	-78*	-51*	?	-19%
Cc1cc2c(SCC(=O)Nc3cccc(O)c3)ncnc2s1	·	-74*	-2	-1%	i
COc1ccc(C(=O)O/N=C(\N)c2ccccc2)cc1	?	?	-67*	1%	?
Cc1cccc(-n2c(C)cc(/C=C3\C(=N)N4N=C(CC(C)C)SC4=NC3=O)c2C)c1	0%	-5	6	8%	-11%
CC(=O)Nc1nc(=S)ss1	-2%	-58*	3	0%	-2%
Cc1ccc(NC2CNC(=O)NC2=O)cc1C (stereo not given)	·	-3	1	-1%	i
Cc1cc(NC(=O)CSc2ncnc3sccc23)no1	-2%	0	-4	4%	1%
Cc1ccnc(N2C(=O)c3ccccc3C2Nc2cccc(C)c2C)c1 (stereo not given)	0%	-2	0	0%	-1%

Bioassay records as filed in PubChem BioAssay.
